# Measurements from PubChem BioAssay (Tox21).
# Records with an inconclusive call do not appear. Where a call stands in place of a potency, no number is given. Active and inactive are the calls of the source. Unless noted, calls come from the whole dose curve; as a rule, active = well fitted curve in the direction sought with a large enough effect in the repeat runs; inconclusive = weak or mixed curves; inactive = no such curve, though single readings can be large; an effect the other way counts as inactive or inconclusive.
# How the values were obtained:
# [1] = qHTS assay to identify small molecule antagonists of the glucocorticoid receptor (GR) signaling pathway - cell viability counter screen (AID 720693); note: nearly all actives have a fitted effect of over 55% in size
# [2] = qHTS assay for identifying genotoxic compounds that show differential cytotoxicity against isogenic chicken DT40 cell lines with known DNA damage response pathways - wild type cell line (AID 743012); note: nearly all actives have a fitted effect of over 60% in size; note: potency is the fitted concentration of half-maximal effect
# Method in brief: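 Using parental DT40 (300 cells/well), compounds delivered in DMSO incubate 40 h at 37 C/5% CO2. CellTiter-Glo reagent then stands 30 min at room temperature, and luminescence gives cell viability.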
# [3] = qHTS assay for identifying genotoxic compounds that show differential cytotoxicity against isogenic chicken DT40 cell lines with known DNA damage response pathways - Rev3 mutant cell line (AID 743014); note: nearly all actives have a fitted effect of over 55% in size; note: potency is the fitted concentration of half-maximal effect
# [4] = qHTS assay for identifying genotoxic compounds that show differential cytotoxicity against isogenic chicken DT40 cell lines with known DNA damage response pathways - Rad54/Ku70 mutant cell line (AID 743015); note: nearly all actives have a fitted effect of over 60% in size; note: potency is the fitted concentration of half-maximal effect
# [5] = qHTS assay to identify small molecule antagonists of the androgen receptor (AR) signaling pathway - cell viability counter screen (AID 743033; note: nearly all actives have a fitted effect of over 45% in size)
# [6] = qHTS assay to identify small molecule antagonists of the androgen receptor (AR) signaling pathway using the MDA cell line - cell viability counter screen (AID 743041; note: nearly all actives have a fitted effect of over 45% in size)
# Method in brief: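 MDA-kb2 AR-luc cells (MMTV-luciferase, AR/GR responsive) treated with compounds plus R1881 agonist for 16 h at 37C. CellTiter-Fluor added at 15.5 h; fluorescence read after 30 min in the same wells.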
# [7] = qHTS assay to identify small molecule antagonists of the thyroid receptor (TR) signaling pathway - cell viability counter screen (AID 743064); note: nearly all actives have a fitted effect of over 50% in size; note: potency is the fitted concentration of half-maximal effect
# Method in brief: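 GH3.TRE-Luc rat pituitary cells dosed after 4 hr plating, co-stimulated with T3 at 1 nM final, incubated 23.5 h at 37 C. Viability measured in the same wells by CellTiter-Fluor fluorescence after 30 min further at 37 C.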
# [8] = qHTS assay to identify small molecule antagonists of the thyroid receptor (TR) signaling pathway (AID 743065); note: nearly all actives have a fitted effect of over 55% in size; note: potency is the fitted concentration of half-maximal effect
# Method in brief: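 GH3.TRE-Luc rat pituitary cells (two TREs driving luciferase) were dosed with compound, then stimulated with 1 nM T3 (final) for 23.5 h at 37 C. ONE-Glo luminescence was the read-out, with CellTiter-Fluor fluorescence as the cytotoxicity counter-screen.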
# [9] = tested on: thyroid hormone receptor (rat, GH3 cells); assay: qHTS assay to identify small molecule agonists of the thyroid receptor (TR) signaling pathway (AID 743066; calls by dose curve)
# [10] = biological target: Estrogen receptor (Homo sapiens) (UniProt P03372); assay: qHTS assay to identify small molecule agonists of the estrogen receptor alpha (ER-alpha) signaling pathway (AID 743075; calls by dose curve)
# Sequence of Estrogen receptor (Homo sapiens) (P03372 whole entry, looked up): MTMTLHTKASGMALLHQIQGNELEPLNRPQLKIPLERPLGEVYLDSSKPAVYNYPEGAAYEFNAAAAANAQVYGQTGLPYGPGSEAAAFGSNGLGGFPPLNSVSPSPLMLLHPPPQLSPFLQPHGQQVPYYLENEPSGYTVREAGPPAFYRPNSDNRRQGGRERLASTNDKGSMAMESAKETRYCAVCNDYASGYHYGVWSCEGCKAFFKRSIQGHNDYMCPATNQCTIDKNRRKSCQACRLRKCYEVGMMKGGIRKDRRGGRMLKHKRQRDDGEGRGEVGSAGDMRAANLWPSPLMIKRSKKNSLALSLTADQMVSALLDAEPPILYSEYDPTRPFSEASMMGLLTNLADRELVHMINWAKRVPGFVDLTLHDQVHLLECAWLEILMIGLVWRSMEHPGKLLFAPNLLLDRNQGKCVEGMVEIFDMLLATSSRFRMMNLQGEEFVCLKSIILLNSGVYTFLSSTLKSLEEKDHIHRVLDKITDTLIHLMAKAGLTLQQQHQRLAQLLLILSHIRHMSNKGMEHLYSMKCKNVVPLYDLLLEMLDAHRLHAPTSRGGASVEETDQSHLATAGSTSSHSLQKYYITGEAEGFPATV
# [11] = biological target: Estrogen receptor (Homo sapiens) (UniProt P03372); assay: qHTS assay to identify small molecule agonists of the estrogen receptor alpha (ER-alpha) signaling pathway using the BG1 cell line (AID 743079); note: nearly all actives have a fitted effect of over 20% in size
# [12] = qHTS assay to identify small molecule antagonists of the estrogen receptor alpha (ER-alpha) signaling pathway using the BG1 cell line (AID 743080; calls by dose curve;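 note: BG1 cells stimulated with 17beta-estradiol alongside compound; series mostly up to about 70 µM; nearly all actives have a fitted effect of over 25% in size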)
# Method in brief: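 BG1-Luc-4E2 cells (endogenous full-length ER-alpha, stable 4×ERE-luciferase) were starved 5 days in phenol-red-free medium with 10% charcoal-stripped FBS, plated 24 h, then given compound plus 17beta-estradiol for 21.5 h at 37 C; ONE-Glo luminescence read after 30 min.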
# [13] = qHTS assay to identify small molecule antagonists of the estrogen receptor alpha (ER-alpha) signaling pathway using the BG1 cell line - cell viability counter screen (AID 743081);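 note: compound given together with 17beta-estradiol as the ER stimulus; series mostly up to about 70 µM; nearly all actives have a fitted effect of over 45% in size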
# Aromatase (Homo sapiens) = Aromatase (Homo sapiens) (UniProt P11511); assay: qHTS assay to identify aromatase inhibitors (AID 743083); note: series mostly up to about 70 µM; nearly all actives have a fitted effect of over 55% in size
# Sequence of Aromatase (Homo sapiens) (P11511 whole entry, looked up): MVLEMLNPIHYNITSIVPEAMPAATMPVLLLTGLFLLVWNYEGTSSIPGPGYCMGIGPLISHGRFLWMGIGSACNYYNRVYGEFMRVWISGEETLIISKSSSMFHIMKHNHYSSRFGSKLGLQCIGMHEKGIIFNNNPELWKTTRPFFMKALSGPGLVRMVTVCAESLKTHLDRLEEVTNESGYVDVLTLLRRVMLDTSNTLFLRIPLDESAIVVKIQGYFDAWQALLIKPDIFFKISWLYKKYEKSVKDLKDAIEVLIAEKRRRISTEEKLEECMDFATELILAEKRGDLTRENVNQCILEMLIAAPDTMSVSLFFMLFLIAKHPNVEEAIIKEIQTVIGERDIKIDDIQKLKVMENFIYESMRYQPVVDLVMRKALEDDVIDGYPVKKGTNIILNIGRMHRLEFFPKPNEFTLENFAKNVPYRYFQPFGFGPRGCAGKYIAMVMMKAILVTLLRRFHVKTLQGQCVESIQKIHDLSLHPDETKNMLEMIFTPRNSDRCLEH
# [14] = qHTS assay to identify aromatase inhibitors - cell viability counter screen (AID 743084)
# [15] = biological target: Estrogen receptor (Homo sapiens) (UniProt P03372); assay: qHTS assay to identify small molecule antagonists of the estrogen receptor alpha (ER-alpha) signaling pathway (AID 743069; active = well fitted curve in the direction sought with a large enough effect in the signal ratio in the repeat runs, not every such curve was filed as active; the % refers to the signal ratio)
# Method in brief: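 HEK293 ER-alpha-UAS-bla GripTite cells, held overnight in 2% charcoal-stripped FBS, 5,000 cells/well, preincubated 4 h, then compound plus 17beta-estradiol for 18 h at 37C. Beta-lactamase read by LiveBLAzer B/G FRET substrate, 2 h at room temperature.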
# [16] = qHTS assay to identify small molecule antagonists of the estrogen receptor alpha (ER-alpha) signaling pathway - cell viability counter screen (AID 743074; calls by dose curve;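 note: HEK293 cells carrying ER-alpha-UAS-bla reporter stimulated with 17beta-estradiol; nearly all actives have a fitted effect of over 45% in size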)
Structure (SMILES),Potency [1],Potency [2],Potency [3],Potency [4],Potency [5],Potency [6],Potency [7],Potency [8],Potency [9],Potency [10],Potency [11],Potency [12],Potency [13],Potency (Aromatase (Homo sapiens)),Potency [14],Potency [15],Potency [16]
CCO[Si](CCCCl)(OCC)OCC,inactive,inactive,inactive,inactive,inactive,inactive,inactive,inactive,inactive,inactive,inactive,inactive,inactive,inactive,inactive,–,–
C[N+]1(CC2COC(c3ccccc3)(C3CCCCC3)O2)CCCCC1 (stereo not given),inactive,2.66 µM (active),3.76 µM (active),5.31 µM (active),inactive,–,–,–,–,inactive,inactive,inactive,inactive,inactive,inactive,inactive,inactive
CNC(=O)CN(CCN(CCN(CC(=O)[O-])CC(=O)NC)CC(=O)[O-])CC(=O)[O-].O.[Gd+3],inactive,inactive,inactive,inactive,inactive,inactive,inactive,–,inactive,inactive,inactive,inactive,inactive,inactive,inactive,–,inactive
COc1ccc(C(=O)Nc2nc3ccccc3c(NCc3ccccc3)c2C#N)cc1,inactive,27.3 µM (active),38.6 µM (active),15.4 µM (active),inactive,–,inactive,inactive,inactive,inactive,–,–,inactive,–,–,–,inactive
COC(C)(C)CCO,inactive,inactive,inactive,inactive,inactive,inactive,inactive,inactive,inactive,–,–,–,inactive,inactive,inactive,–,inactive
Cc1c(N)cccc1[N+](=O)[O-],inactive,inactive,inactive,inactive,inactive,inactive,–,inactive,inactive,inactive,–,inactive,inactive,–,inactive,–,inactive
CCN(CC)CCOC(=O)C(c1ccccc1)C1CCCCC1 (stereo not given),inactive,21.1 µM (active),10.6 µM (active),23.7 µM (active),inactive,inactive,26.6 µM (active),–,–,inactive,inactive,inactive,inactive,inactive,inactive,inactive,inactive
CC(C)(C)OCC1CO1 (stereo not given),inactive,inactive,inactive,inactive,inactive,–,inactive,inactive,inactive,–,–,–,inactive,–,inactive,–,inactive
CCCCO,inactive,inactive,inactive,inactive,inactive,inactive,inactive,inactive,inactive,–,–,–,inactive,inactive,inactive,–,inactive
CN(Cc1ccc(C(C)(C)C)cc1)Cc1cccc2ccccc12,inactive,inactive,inactive,inactive,inactive,inactive,–,–,inactive,inactive,inactive,inactive,inactive,inactive,inactive,inactive,inactive
O=C(O)c1ccccc1Cl,inactive,inactive,inactive,inactive,inactive,inactive,inactive,inactive,inactive,–,–,–,inactive,inactive,inactive,–,inactive
Nc1ccc(S(=O)(=O)Nc2ccccc2)cc1,inactive,inactive,inactive,inactive,inactive,inactive,inactive,inactive,inactive,–,–,–,inactive,inactive,inactive,–,inactive
CCOC(=O)C(F)(F)F,inactive,inactive,34.4 µM (active),inactive,inactive,inactive,inactive,inactive,inactive,–,–,–,inactive,inactive,inactive,–,inactive
Clc1ccc2c(c1)CCc1cccnc1C2=C1CCNCC1,inactive,5.31 µM (active),7.5 µM (active),8.41 µM (active),inactive,–,10.6 µM (active),9.44 µM (active),–,inactive,–,–,inactive,–,–,–,–
COc1cc2c(cc1OC)C(C(C(=O)N(CCc1ccc(OC)c(OC)c1OC)CCc1ccc(OC)c(OC)c1OC)c1ccccc1)=NCC2 (stereo not given),inactive,6.68 µM (active),10.6 µM (active),11.9 µM (active),inactive,inactive,–,–,inactive,–,–,–,–,inactive,–,–,inactive
Clc1ccc(Cn2c(CN3CCCC3)nc3ccccc32)cc1,inactive,4.03 µM (active),2.54 µM (active),7.17 µM (active),inactive,–,–,11.4 µM (active),inactive,–,–,–,inactive,inactive,inactive,–,inactive
O=C(O)CC(=O)C(=O)O,inactive,inactive,inactive,inactive,inactive,–,inactive,–,–,–,–,–,inactive,inactive,inactive,–,inactive
COc1ccc(C)cc1[N+](=O)[O-],inactive,inactive,inactive,inactive,inactive,inactive,inactive,inactive,inactive,–,–,–,inactive,inactive,inactive,–,inactive
